Data: PubChem BioAssay (NCI)
This is part of a sample that, as a whole, favours compounds with a hit. Of some 83,000 tested, about 20% had one in any assay.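 Method: cells in 96-well plates; compound added at one concentration; 48 h incubation; percent growth measured; values under 10 scored active.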 Active and inactive are the calls of the source.

Tests used:
Test in all cases: NCI-60 one-dose screen, 48 h (100 = growth as untreated, 0 = no growth, -100 = all killed)
NCI-H23 lung = conditions: 10 µM unless noted
NCI-H322M lung = conditions: 10 µM unless noted
HOP-62 NSCLC = conditions: 10 µM unless noted
NCI-H460 lung = conditions: 10 µM unless noted
HOP-92 NSCLC = conditions: 10 µM unless noted
NCI-H522 lung = conditions: 10 µM
A549/ATCC NSCLC = conditions: 10 µM unless noted
786-0 renal = conditions: 10 µM unless noted
COLO 205 colon = conditions: 10 µM unless noted

Measured: growth

O=C1CCC(N2Cc3c(C#CCCCNC(=O)c4cc5c(o4)C(=O)c4ccccc4C5=O)cccc3C2=O)C(=O)N1 (stereo unspecified)
inactive: HOP-92 NSCLC 52.3% | A549/ATCC NSCLC 30% | 786-0 renal 49.7%
active: NCI-H23 lung -80.1% | NCI-H322M lung -88.2% | HOP-62 NSCLC -65.3% | NCI-H460 lung -82% | NCI-H522 lung -61.2%

COC(=O)c1c2c(c(C)[n+]([O-])c1C)C(=O)C=C(NCc1cccc(Cl)c1)C2=O
active: NCI-H23 lung -63% | NCI-H322M lung -18.3% | HOP-62 NSCLC -19.8% | NCI-H460 lung -3.61% | HOP-92 NSCLC -32.2% | NCI-H522 lung -63.5% | A549/ATCC NSCLC -49.5% | 786-0 renal 6.87%

CN1CCN(c2ccc3nc(-c4ccc5nc(-c6ccc(C(F)(F)F)cc6)[nH]c5c4)[nH]c3c2)CC1
inactive: NCI-H23 lung 68.2% | NCI-H322M lung 80.1% | HOP-62 NSCLC 51.3% | NCI-H460 lung 30.9% | HOP-92 NSCLC 59.3% | NCI-H522 lung 64.1% | A549/ATCC NSCLC 89.8% | 786-0 renal 69.6%

CCOC(=O)c1[nH]c2cc(Cl)ccc2c1[C@@H](C(=O)NC(C)(C)C)N(CC)C(=O)CCCCC#Cc1cccc2c1CN(C1CCC(=O)NC1=O)C2=O (stereo partly specified)
inactive: NCI-H23 lung 59.4% | NCI-H322M lung 13.5% | HOP-62 NSCLC 20.7% | NCI-H460 lung 13.9% | NCI-H522 lung 44.2% | A549/ATCC NSCLC 20.7% | 786-0 renal 13.5%
active: HOP-92 NSCLC 6.15%

O=c1oc2ccccc2cc1-c1csc(N=Nc2c(O)[nH]c3ccc(Cl)cc23)n1
inactive: NCI-H23 lung 101% | NCI-H322M lung 105% | HOP-62 NSCLC 117% | NCI-H460 lung 99.9% | HOP-92 NSCLC 114% | NCI-H522 lung 98.4% | A549/ATCC NSCLC 89.6% | 786-0 renal 105%

O=c1oc2ccccc2cc1-c1csc(N/N=C/c2cc3ccccc3nc2Cl)n1
inactive: NCI-H23 lung 99.8% | NCI-H322M lung 103% | HOP-62 NSCLC 109% | NCI-H460 lung 99.7% | HOP-92 NSCLC 97.5% | NCI-H522 lung 93.3% | A549/ATCC NSCLC 92.8% | 786-0 renal 107%

CCCCCCCC/C=C\CCCCCCCCOc1cccc(CC(=O)NCC[N+]2(C)CCOCC2)c1
inactive: NCI-H23 lung 90.4% | NCI-H322M lung 101% | HOP-62 NSCLC 66.3% | NCI-H460 lung 67% | HOP-92 NSCLC 86.4% | NCI-H522 lung 77% | A549/ATCC NSCLC 90.6% | 786-0 renal 94.9%

c1ccc2cc(Cn3c(-c4ccc5ccccc5c4)[n+](Cc4ccc5ccccc5c4)c4ccccc43)ccc2c1
active: NCI-H23 lung -56.2% | NCI-H322M lung -7.14% | HOP-62 NSCLC -66.8% | NCI-H460 lung -81.7% | HOP-92 NSCLC -60.3% | A549/ATCC NSCLC -65.3% | 786-0 renal -95.1% | COLO 205 colon -69.5%

COc1ccc(/C=C/C(=O)N2CCC(O)CC2)cc1OC1CCCC1
inactive: NCI-H23 lung 103% | NCI-H322M lung 108% | HOP-62 NSCLC 95.1% | NCI-H460 lung 104% | HOP-92 NSCLC 95.7% | A549/ATCC NSCLC 91.4% | 786-0 renal 104%

O=c1[nH]c(=O)n(Cc2ccc(F)cc2)cc1F
inactive: NCI-H23 lung 105% [50 µM] | NCI-H322M lung 107% [50 µM] | HOP-62 NSCLC 109% [50 µM] | NCI-H460 lung 108% [50 µM] | HOP-92 NSCLC 108% [50 µM] | A549/ATCC NSCLC 96% [50 µM] | 786-0 renal 105% [50 µM] | COLO 205 colon 115% [50 µM]

CCCCC(O)Cn1ncc(C(=O)OCC)c1NC(=O)NCc1ccccc1C(F)(F)F (stereo unspecified)
inactive: NCI-H23 lung 98.1% | NCI-H322M lung 105% | HOP-62 NSCLC 93.4% | NCI-H460 lung 103% | HOP-92 NSCLC 84.7% | NCI-H522 lung 88.3% | A549/ATCC NSCLC 89.1% | 786-0 renal 93.2%

Cc1ccc(N=c2nc3sc4c(C)ccc(C)c4n3c(N)c2C#N)cc1
inactive: NCI-H23 lung 90.2% | NCI-H322M lung 113% | HOP-62 NSCLC 101% | NCI-H460 lung 105% | HOP-92 NSCLC 76.6% | A549/ATCC NSCLC 100% | 786-0 renal 101% | COLO 205 colon 108%

COc1ccc(NS(=O)(=O)c2ccc(-c3cnc(C4CC4)o3)cc2)cc1
inactive: NCI-H23 lung 71.9% | NCI-H322M lung 91.8% | HOP-62 NSCLC 54.8% | NCI-H460 lung 33.2% | HOP-92 NSCLC 63% | NCI-H522 lung 51% | A549/ATCC NSCLC 54.7% | 786-0 renal 81.3%

COc1cc2cc(Oc3ccc(NC(=O)Nc4cccc(C(F)(F)F)c4)cc3)c(C)nc2cc1OCCN1CCCCC1
active: NCI-H23 lung -75.4% | NCI-H322M lung -14.5% | HOP-62 NSCLC -68.8% | NCI-H460 lung -84.2% | A549/ATCC NSCLC -56.2% | 786-0 renal -83.7% | COLO 205 colon -74.9%
inactive: HOP-92 NSCLC 23.4%

COc1ccc(/C=N/OCC(O)CN2CCC(O)CC2)cc1OC1CCCC1 (stereo unspecified)
inactive: NCI-H23 lung 106% | NCI-H322M lung 108% | HOP-62 NSCLC 103% | NCI-H460 lung 106% | HOP-92 NSCLC 98.2% | NCI-H522 lung 99.2% | A549/ATCC NSCLC 101% | 786-0 renal 102%

CC(C)OC1=C(Cl)C(=O)c2ccccc2C1=O
inactive: NCI-H23 lung 81.8% | NCI-H322M lung 95% | HOP-62 NSCLC 92.1% | NCI-H460 lung 103% | HOP-92 NSCLC 99.8% | A549/ATCC NSCLC 102% | 786-0 renal 108% | COLO 205 colon 97.7%

COc1ccc(C2=NOC(CC(=O)N(CCO)CCO)C2)cc1OC1CCCC1 (stereo unspecified)
inactive: NCI-H23 lung 99.9% | NCI-H322M lung 107% | HOP-62 NSCLC 102% | NCI-H460 lung 103% | HOP-92 NSCLC 94.1% | NCI-H522 lung 98.3% | A549/ATCC NSCLC 95.5% | 786-0 renal 92.7%

O=c1c2cc(F)ccc2oc2c(NCCNCCO)nc3ccccc3c12
inactive: NCI-H23 lung 53% | NCI-H322M lung 36.1% | HOP-62 NSCLC 35.5% | NCI-H460 lung 13.1% | HOP-92 NSCLC 38.4% | NCI-H522 lung 39.8% | A549/ATCC NSCLC 45.1% | 786-0 renal 42%

O=C(c1cnn2c1NC(c1ccc(F)cc1)C2)N1CCCCC1 (stereo unspecified)
inactive: NCI-H23 lung 105% | NCI-H322M lung 112% | HOP-62 NSCLC 92.1% | NCI-H460 lung 105% | HOP-92 NSCLC 97% | A549/ATCC NSCLC 98.2% | 786-0 renal 106%

O=C1/C(=C/c2ccc([N+](=O)[O-])cc2)Oc2ccc(O)cc21
inactive: NCI-H23 lung 75.8% | NCI-H322M lung 106% | HOP-62 NSCLC 50.6% | NCI-H460 lung 40.9% | HOP-92 NSCLC 93.7% | NCI-H522 lung 75.4% | A549/ATCC NSCLC 70.8% | 786-0 renal 96%

CC(C)(C)[Si](C)(C)OC1[C@@H](COC(=O)NC(=O)CCl)O[C@@H](n2cnc3c(N)ncnc32)[C@H]1O[Si](C)(C)C(C)(C)C (stereo partly specified)
inactive: NCI-H322M lung 113% | HOP-62 NSCLC 81.9% | NCI-H460 lung 64.6% | HOP-92 NSCLC 12.7% | A549/ATCC NSCLC 62.6% | COLO 205 colon 27.5%
active: NCI-H23 lung -45% | 786-0 renal 4.11%

COc1ccc(/C=N/NC(=O)c2cnn3c2NC(c2ccccc2)C3)cc1OC1CCCC1 (stereo unspecified)
inactive: NCI-H23 lung 98.8% | NCI-H322M lung 101% | HOP-62 NSCLC 87.9% | NCI-H460 lung 100% | HOP-92 NSCLC 94% | A549/ATCC NSCLC 84.1% | 786-0 renal 98.4%

COc1ccc(OC2=CC(=O)c3ccc(C)nc3C2=O)cc1
inactive: NCI-H23 lung 65.7% | NCI-H322M lung 102% | HOP-62 NSCLC 89.1% | NCI-H460 lung 86.1% | HOP-92 NSCLC 122% | NCI-H522 lung 55.2% | A549/ATCC NSCLC 96.4% | 786-0 renal 109%

NC(=O)c1cccc(-n2ccc3cc(NC(=O)Nc4ccc(Cl)c(Cl)c4)ccc32)n1
inactive: NCI-H23 lung 92.9% | NCI-H322M lung 96.7% | HOP-62 NSCLC 81.1% | NCI-H460 lung 75.4% | HOP-92 NSCLC 78% | NCI-H522 lung 68.2% | A549/ATCC NSCLC 74.4% | 786-0 renal 66.4%

O=C1c2c(c3c4cc(Br)ccc4[nH]c3c3ccc4ccccc4c23)C(=O)N1O
inactive: NCI-H23 lung 95.7% | NCI-H322M lung 96.9% | HOP-62 NSCLC 79.6% | NCI-H460 lung 83.8% | HOP-92 NSCLC 140% | NCI-H522 lung 63.2% | A549/ATCC NSCLC 95.6% | 786-0 renal 106%

O=S(=O)(Nc1ccccc1Cl)c1ccc(-c2cnc(C3CC3)o2)cc1
inactive: NCI-H23 lung 39.9% | NCI-H322M lung 42.3% | HOP-62 NSCLC 34.1% | NCI-H460 lung 18% | HOP-92 NSCLC 37.1% | A549/ATCC NSCLC 31.4% | 786-0 renal 51.1%

O=C(NC1CC1)c1cc2n(n1)CC(c1ccccc1)N2 (stereo unspecified)
inactive: NCI-H23 lung 100% | NCI-H322M lung 99% | HOP-62 NSCLC 102% | NCI-H460 lung 100% | HOP-92 NSCLC 85.3% | NCI-H522 lung 91.1% | A549/ATCC NSCLC 99.6% | 786-0 renal 101%

COc1cccc2c(=O)c3c(sc12)c(NCCN(C)C)nc1ccccc13
inactive: NCI-H23 lung 32.4% | NCI-H322M lung 26.2% | HOP-62 NSCLC 27.2% | 786-0 renal 28.7%
active: NCI-H460 lung -53.1% | HOP-92 NSCLC -3.75% | A549/ATCC NSCLC 7.73%

CN(C)c1ccc(/C=C(\C#N)c2cc3ccccc3n2C)cc1
inactive: NCI-H23 lung 34.6% | NCI-H322M lung 49.7% | HOP-62 NSCLC 62.1% | HOP-92 NSCLC 72.5% | A549/ATCC NSCLC 24.6% | 786-0 renal 38.6%
active: NCI-H460 lung 5.38% | COLO 205 colon -17.2%

COC(=O)[C@@]12CC[C@@H](C)[C@]3(C[C@@H](c4ccoc4)OC3=O)[C@H]1CC[C@@H]1O[C@@]12C
inactive: NCI-H23 lung 96.1% | NCI-H322M lung 104% | HOP-62 NSCLC 94.2% | NCI-H460 lung 103% | HOP-92 NSCLC 92.4% | NCI-H522 lung 84.9% | A549/ATCC NSCLC 103% | 786-0 renal 99.3%

c1ccc2cc(-c3n(Cc4ccc5ccccc5n4)c4ccccc4[n+]3Cc3ccc4ccccc4n3)ccc2c1
active: NCI-H23 lung -16.5% | NCI-H322M lung 7.73% | HOP-62 NSCLC -7% | NCI-H460 lung -57.3% | HOP-92 NSCLC -31.6% | A549/ATCC NSCLC 6.23% | 786-0 renal 5.11% | COLO 205 colon -66.7%

CC(C)(C)[Si](C)(C)OC1[C@@H](COC(N)=O)O[C@@H](n2cnc3c(N)ncnc32)[C@H]1O[Si](C)(C)C(C)(C)C (stereo partly specified)
inactive: NCI-H23 lung 87.9% | NCI-H322M lung 114% | HOP-62 NSCLC 95.7% | NCI-H460 lung 83.9% | HOP-92 NSCLC 55.3% | A549/ATCC NSCLC 67.8% | 786-0 renal 91.2% | COLO 205 colon 103%
